Experimental data published in the supplement of paper PMC6522484.
± gives the standard deviation of the averaged measurements.

Legend:
DLD1 [1] = experiment: cell viability (CellTiter-Glo) relative to plate median (fraction of plate median); higher = more viable cells; settings: 5 µM; treatment time 24 h; reporter: 7TFP
Method in brief: (§1)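 Values are well luminescence normalised to the plate median, from either a firefly luciferase or a CellTiterGlo readout on parallel plates. The cells, colorectal cancer lines stably transduced with lentiviral 7TFP or TCF4/Wnt firefly luciferase reporters, were treated with library compounds at a final 5 µM for 24 h. The mean of two independent replicates is listed.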

HCT116 = experiment: as above; settings: 5 µM; treatment time 24 h; reporter: TCF4/Wnt
Method in brief: as §1

SW480 [2] = experiment: as above; settings: 5 µM; treatment time 24 h; reporter: 7TFP
Method in brief: as §1

DLD1 [3] = experiment: TCF/Wnt firefly luciferase reporter signal relative to plate median (fraction of plate median); higher = higher Wnt reporter signal; settings: 5 µM; treatment time 24 h; reporter: 7TFP
Method in brief: as §1

SW480 [4] = experiment: as above; settings: 5 µM; treatment time 24 h; reporter: 7TFP
Method in brief: as §1

Structure (SMILES)	cell viability (DLD1 [1])	cell viability (HCT116)	cell viability (SW480 [2])	TCF/Wnt firefly luciferase reporter signal (DLD1 [3])	TCF/Wnt firefly luciferase reporter signal (SW480 [4])
Cc1oc(C(C)O)c2c1C(=O)c1c(O)cccc1C2=O (stereo not given) [Bhimamycin A]	1.14 ± 0.014	0.958 ± 0.06	1.23 ± 0.13	0.9925 ± 0.0092	1.07 ± 0.042
CC1/C(=N/O)C[C@@H]2C[C@H]1C2(C)C (stereo not given in full)	1.07 ± 0.014	1.09 ± 0.014	1.02 ± 0.037	1.08 ± 0.042	0.919 ± 0.17
O=c1oc(CO)c(CO)c2cccc(O)c12 [8-hydroxy-3,4-bis-(hydroxymethyl)-isocumarin]	0.91 ± 0.03	0.981 ± 0.098	0.967 ± 0.038	1.09 ± 0.092	1.05 ± 0.057
O=c1oc2ccccc2cc1O	0.992 ± 0.04	0.955 ± 0.013	1.03 ± 0.021	0.765 ± 0.016	0.911 ± 0.14
COc1cccc2c1C(=O)c1c(O)c3c(c(O)c1C2=O)C[C@@](O)(C(C)=O)C[C@@H]3O[C@H]1C[C@H](NC=O)[C@H](O)[C@H](C)O1 [Baumycin C1]	0.9535 ± 0.0021	0.838 ± 0.081	0.9955 ± 0.0035	0.955 ± 0.042	1.05 ± 0.057
CC1Cc2ccccc2N1NC(=O)c1ccc(Cl)c(S(N)(=O)=O)c1 (stereo not given)	1.01 ± 0.069	1.1 ± 0.028	1 ± 0.013	0.967 ± 0.13	1.055 ± 0.0071
COc1ccc2c(c1)OC/C(=C\c1ccc(OC)c(O)c1)C2=O	0.933 ± 0.054	1.02	1.03 ± 0.035	0.972 ± 0.11	0.98 ± 0.086
Clc1ccc(C(Cn2ccnc2)OCc2ccsc2Cl)c(Cl)c1 (stereo not given)	0.966 ± 0.077	0.98 ± 0.085	1.005 ± 0.0071	0.923 ± 0.14	0.894 ± 0.023
NS(=O)(=O)c1cc(C(=O)O)c(NCc2ccco2)cc1Cl	0.993 ± 0.0099	1.04	1.09 ± 0.042	1.095 ± 0.0071	1.13 ± 0.057
Clc1ccc(COC(Cn2ccnc2)c2ccc(Cl)cc2Cl)c(Cl)c1 (stereo not given)	0.964 ± 0.042	1.01 ± 0.014	0.973 ± 0.0099	1.04 ± 0.11	1.04 ± 0.12
COc1ccc2cc1Oc1ccc(cc1)C[C@H]1c3c(cc4c(c3Oc3cc5c(cc3OC)CCN(C)[C@@H]5C2)OCO4)CCN1C	1.02 ± 0.052	0.934 ± 0.052	1.14 ± 0.035	1 ± 0.054	1.05 ± 0.028
C[C@@H]1CC[C@@]2(OC1)O[C@H]1C[C@H]3[C@@H]4CC[C@@H]5C[C@@H](O)CC[C@]5(C)[C@H]4CC[C@]3(C)[C@H]1[C@@H]2C	0.993 ± 0.038	1.09 ± 0.05	1.01 ± 0.05	0.956 ± 0.09	1.04 ± 0.071
COc1ccc(C(Cl)=C(c2ccc(OC)cc2)c2ccc(OC)cc2)cc1	1.01 ± 0.044	1.12 ± 0.05	0.978 ± 0.032	0.915 ± 0.19	0.877 ± 0.17
CC(=O)O[C@@H]1C[C@H]2C(C)(C)C(=O)C=C[C@]2(C)[C@H]2CC[C@@]3(C)[C@H](c4ccoc4)OC(=O)[C@H]4O[C@]43[C@@]21C	1.01 ± 0.025	1.07 ± 0.042	0.97 ± 0.018	1.19 ± 0.05	1.11 ± 0.028
Cc1cc(CC(=O)O)n(C)c1C(=O)c1ccc(Cl)cc1	1.07 ± 0.035	0.999 ± 0.03	1.05	1.12 ± 0.24	0.97 ± 0.13
NC(=O)N1c2ccccc2C=Cc2ccccc21	0.931 ± 0.098	1.01 ± 0.029	1.004 ± 0.0092	1.05 ± 0.042	0.937 ± 0.17
Cc1c(C(N)=O)cc([N+](=O)[O-])cc1[N+](=O)[O-]	0.985 ± 0.035	0.926 ± 0.15	0.981 ± 0.056	0.9 ± 0.05	0.9925 ± 0.0064
CCOC(=O)NNc1nncc2ccccc12	0.981 ± 0.07	1.01 ± 0.014	0.981 ± 0.056	0.85 ± 0.045	0.784 ± 0.069
Cc1cc(-c2ccccc2)nnc1NCCN1CCOCC1	1.005 ± 0.0071	0.946 ± 0.077	1.03 ± 0.014	1.02 ± 0.035	1.05 ± 0.057
O=C(O)CCC(=O)OC[C@@H](NC(=O)C(Cl)Cl)[C@H](O)c1ccc([N+](=O)[O-])cc1	1 ± 0.12	0.895 ± 0.04	0.977 ± 0.027	0.838 ± 0.044	0.97 ± 0.022
Nc1ccc(S(=O)(=O)Nc2ccc(Cl)nn2)cc1	1.06 ± 0.096	1.03 ± 0.035	1.08 ± 0.05	0.954 ± 0.028	1.09 ± 0.042
CCOc1cccc(C(=O)c2ccc(O)c(O)c2O)c1	1.03	1.085 ± 0.0071	1.07 ± 0.021	1.04 ± 0.088	0.932 ± 0.019
CC[C@@H](C)c1cc(=O)c2c(CO)cc3c(c2o1)C(=O)c1c(O)cccc1C3=O [Espicufolin]	1.09 ± 0.092	1.13 ± 0.057	1.055 ± 0.0071	1.29 ± 0.15	1.06 ± 0.057
CN(C/C=C/C#CC(C)(C)C)Cc1cccc2ccccc12	1.04 ± 0.18	1.04 ± 0.014	1.03 ± 0.035	1.21 ± 0.042	1.07 ± 0.2
O=C(O)CCCC[C@@H]1SC[C@@H]2NC(=O)N[C@@H]21	1.03 ± 0.063	0.954 ± 0.04	0.948 ± 0.0042	0.982 ± 0.022	0.963 ± 0.0042
Nc1nc2c(ncn2[C@@H]2O[C@H](CO)[C@@H](O)[C@H]2O)c(=O)[nH]1 [Guanosin]	0.915 ± 0.033	0.934 ± 0.044	0.903 ± 0.023	0.927 ± 0.019	0.88 ± 0.014
Cc1ncc(CO)c(CO)c1O	1.02 ± 0.033	1.09 ± 0.17	1.02 ± 0.014	0.951 ± 0.11	0.9705 ± 0.0092
C[C@@](Cc1ccc(O)c(O)c1)(NN)C(=O)O	1.01 ± 0.015	0.981 ± 0.098	1.02 ± 0.067	0.8725 ± 0.005	0.95 ± 0.13
COc1cc(O)c2c(=O)cc(C)oc2c1CC=C(C)C	1.04 ± 0.057	1.06 ± 0.078	1.04 ± 0.035	0.91 ± 0.04	0.991 ± 0.15
CN(C)CCC=C1c2ccccc2C=Cc2ccccc21	1.02 ± 0.034	0.998 ± 0.046	1.035 ± 0.0071	0.991 ± 0.042	0.969 ± 0.0085
